DT40 TDP1 CPT: qHTS for Inhibitors of human tyrosyl-DNA phosphodiesterase 1 (TDP1): qHTS in cells in presence of CPT; chicken DT40 Tdp1-/-;hTDP1 cells + 20 nM CPT, ATP luminescence, 48 h; Potency, µM (series often up to 46.2 µM), without a hit: top-dose activity change, negative = growth inhibition, actives largely listed as inhibitors; actives 12% (n = 420,000); AID 686979, 2013; also: potency is read from the fitted curve at half-maximal effect; nearly all actives have a fitted effect of over 55% in size
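Chicken DT40 Tdp1-/- cells stably complemented with human TDP1 were seeded at 400 cells/well in medium containing 20 nM camptothecin, exposed to pin-transferred compounds, and grown at 37 °C for at least 48 hr. Viability was read as ATP luminescence.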
IL1B secr inh: qHTS for Inhibitors of Inflammasome Signaling: IL-1-beta AlphaLISA Primary Screen; THP-1 LPS/ATP IL-1B secretion, AlphaLISA, 16 h; stronger effect = lower value; activity change, % at 57.5 µM; actives 4.7% (n = 360,000); in the data active = activity change below about -50%; inconclusive = mostly about -30% to -49%
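Secreted IL-1B measured by AlphaLISA bead assay after 16 h compound exposure of THP-1 cells; compounds (final up to 57.5 uM) added 1 h before LPS (250 ng/mL) and ATP (1.25 mM) stimulation; lower signal means less secretion.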
HT1080NT lethal: qHTS for induction of synthetic lethality in tumor cells producing 2HG: qHTS for the HT-1080-NT fibrosarcoma cell line. HT-1080-NT fibrosarcoma viability, CellTiter-Glo ATP luminescence, 48 h. Potency, µM (doses to about 46.1 µM), for inactives: at the top dose activity, negative = less viability, most hits filed as cytotoxic. actives 1.6% (n = 360,000). AID 686970, 2013;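 also: NT is the 2HG producing partner of a matched IDH1 knockdown line; potency is read from the fitted curve at half-maximal effect; 0% = DMSO-treated cells and -100% = media-only wells without cells; nearly all actives have a fitted effect of over 55% in size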
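Viability of the 2HG-overproducing fibrosarcoma line after 48 hours of compound exposure at 37 degrees C was determined by luminescence with CellTiter-Glo, and concentration-effect curves were then fitted and categorized.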
uPA generation: qHTS for Inhibitors of Cell Surface uPA Generation. Potency, µM (series often up to 38.3 µM), without a hit: top-dose activity change, negative = inhibition, actives largely listed as inhibitors. actives 0.31% (n = 330,000). AID 540303, 2011. cell surface uPA generation assay, qHTS; active = well fitted inhibition curve with a large enough effect; inconclusive = small, poorly fitted or top-dose-only effect; inactive = no such curve, though single readings can be large or run the other way; tested in mouse RAW 264.7 cells; also: potency is read from the fitted curve at half-maximal effect; nearly all actives have a fitted effect of over 55% in size
DT40 TDP1 no CPT: qHTS for Inhibitors of human tyrosyl-DNA phosphodiesterase 1 (TDP1): qHTS in cells in absence of CPT; Potency, µM (top dose mostly 46.2 µM), inactives show at the highest dose activity change, negative = growth inhibition, usual class: inhibitors; DT40 Tdp1-/- hTDP1 cells, no CPT, ATP luminescence, 48 h; AID 686978, 2013; actives 15% (n = 420,000); also: potency is read from the fitted curve at half-maximal effect; nearly all actives have a fitted effect of over 55% in size
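Growth kinetics read by CellTiter-Glo luminescence after ≥48 hr at 37 °C. Cells: DT40 Tdp1-/- stably carrying human TDP1, 400 per well, compound exposure in the absence of CPT (DMSO vehicle).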
HT1080 IDH1KD tx: qHTS for induction of synthetic lethality in tumor cells producing 2HG: qHTS for the HT-1080-IDH1KD cell line. HT-1080 IDH1 knockdown viability, ATP luminescence, 48 h. Potency, µM (titrated, usually from 46.1 µM), inactives show at the highest dose activity, negative = toxicity, actives largely listed as cytotoxic. actives 2% (n = 360,000);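 also: potency is read from the fitted curve at half-maximal effect; 0% = DMSO wells and -100% = cell-free medium wells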
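Viability of IDH1-knockdown HT-1080 fibrosarcoma cells was assessed by CellTiter-Glo after 48 h at 37 °C with titrated compound; concentration-effect curves were classified by fit quality and response size.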
* marks the source's active call; other numbers are inactive results; ? = inconclusive; . = no result given; [ ] = another dose, or the depositor's remark. The list is not random: actives were taken first. Their share in the collection is about 19%. Unless noted, calls follow the shape of the dose curve; as a rule, active = well fitted curve in the direction sought with a large enough effect; inconclusive = small, poorly fitted or top-dose-only effect, or another doubt; inactive = no such curve, though single readings can be large; an effect the other way counts as inactive or inconclusive. Unless noted, % is scaled to controls: 0 for no effect and ±100 for the full control effect.

SMILES	DT40 TDP1 CPT	IL1B secr inh	HT1080NT lethal	uPA generation	DT40 TDP1 no CPT	HT1080 IDH1KD tx
CCC(CC)C(=O)Nc1ccc(OCc2cc(=O)n3ccc(C)cc3n2)cc1	-4%	.	.	.	-15%	.
CC1(C(=O)Nc2ccc(Cl)c(Cl)c2)CCN1C(=O)C1CCCCC1 (stereo not given)	?	6	12%	.	?	10%
Fc1ccc(NC(=S)NNc2ncc(C(F)(F)F)cc2Cl)c(F)c1	12µM*	-10	?	-6%	13µM*	16µM*
COCC(=O)OCC(=O)c1cc(C)n(-c2ccc(Br)cc2)c1C	?	0	5%	2%	-19%	12%
CC1CC1C(=O)Nc1nc(-c2ccccc2)cs1 (stereo not given)	5.2µM*	9	5%	-5%	5.8µM*	-4%
COCCN(CCOC)S(=O)(=O)c1ccc(C(=O)Nc2sc3c(c2C(=O)OC)CCN(C)C3)cc1	-13%	.	.	.	?	.
Cc1cccc(CNc2ccnc(-c3ccc(N(C)C)cc3)n2)c1	-107%	.	.	.	12µM*	.
O=c1c2cn[nH]c2nc(SCc2c(F)cccc2F)n1-c1ccc(Cl)cc1	?	-74*	-13%	2%	?	?
COc1ccc2[nH]c(C(O)C(O)c3nc4c(OC)c(OC)ccc4[nH]3)nc2c1OC (stereo not given)	1µM*	.	.	.	0.28µM*	.
COc1ccc(C2(C)CC(C)(C)Nc3ccccc32)cc1 (stereo not given)	-15%	29	-5%	-7%	?	-12%
Cc1ccc(S(=O)(=O)N[C@@H](Cc2ccccc2)C(=O)CCl)cc1	2.6µM*	-107*	?	5µM*	5.2µM*	16µM*
Cc1cccc(C(=O)Nc2ccc(C(=O)N/N=C/c3ccc4c(c3)OCO4)cc2)c1	-26%	9	?	0%	?	-25%
CO[C@H]1[C@H](NC(=O)c2ccco2)c2ccccc2C12CCN(Cc1cccn1-c1ccccn1)CC2	11%[9.04 µM]	.	.	.	-4%	.
CC(=O)c1sc(NC(=O)c2ccc(Cl)cc2)nc1C	-3%	?	9%	-3%	-8%	16%
CCCS(=O)(=O)c1nc(S(=O)(=O)c2ccc(C)cc2)c(NCCCOC(C)C)s1	?	.	.	.	16µM*	.
CC(C)(C)c1ccc(C(=O)N2CCC2(C)C(=O)NS(=O)(=O)c2ccccc2Cl)cc1 (stereo not given)	-5%	50	-5%	.	-20%	4%
C=CC[n+]1ccc2ccccc2c1C	-11%	-2	6%	-3%	-13%	15%
O=C(Cn1nc(-c2ccccc2)nc1-c1ccccc1)OC1CCCCC1	?	0	5%	10%	18µM*	-2%
Cc1nn(Cc2ccc(Cl)cc2)c(C)c1NC(=O)CCCn1nc([N+](=O)[O-])c(Cl)c1C	15µM*	?	-5%	0%	?	-4%
Cc1[nH]c2ccccc2c1C(=O)/C=C/c1ccccc1Cl	-28%	-105*	?	-1%	?	-20%
CC(C)(C)N(Cc1ccccc1)C(=O)c1ccc(Br)o1	?	-7	8%	3%	?	6%
O=C(CN(c1cccc(C(F)(F)F)c1)S(=O)(=O)c1ccccc1)Nc1cccc(Cl)c1	16µM*	.	.	.	15µM*	.
COc1ccccc1C(=O)Nc1ccc2c(c1)nc1n2CCN(C2CCCCC2)C1	15µM*	68	?	?	23µM*	?
CCOC(=O)C1CCCN(Cc2nc(N)nc(Nc3ccc(Cl)cc3)n2)C1 (stereo not given)	?	-5	-11%	-4%	16µM*	-14%
Cc1cc(Br)cn2c(Cc3ccsc3)c(-c3cccc(Br)c3)nc12	-11%	42	11%	.	-28%	1%
SMILES	DT40 TDP1 CPT	IL1B secr inh	HT1080NT lethal	uPA generation	DT40 TDP1 no CPT	HT1080 IDH1KD tx
COc1ccccc1N/C(=N/S(=O)(=O)c1ccc(C)cc1)c1ccccc1	?	-4	2%	-9%	18µM*	0%
CN(C)c1ccc(/C=C\C=C/c2ccnc3ccccc23)cc1	0.079µM*	.	.	.	0.1µM*	.
Cc1ccc(NS(=O)(=O)c2cc(C(=O)Nc3cccc(N(C)S(C)(=O)=O)c3)ccc2C)c(C)c1	16µM*	-7	-2%	19%	18µM*	-1%
Cc1cc2c(cc1S(=O)(=O)N(C)CC(=O)Nc1cccc(C#N)c1)OCC(=O)N2	4%	.	.	.	-18%	.
O=c1c(-c2cc3ccccc3o2)[n+]([O-])c2ccccc2n1OCc1ccccn1	?	0	1%	-5%	15µM*	3%
Cc1ccc(S(=O)(=O)N(Cc2ccccc2)C(C)C)cc1	18µM*	0	-6%	?	18µM*	2%
CNCC(=O)N[C@@H](CCCN=C(N)N)C(=O)N[C@H](C(=O)N[C@@H](Cc1ccc(O)cc1)C(=O)N[C@H](C(=O)N[C@@H](Cc1cnc[nH]1)C(=O)N1CCC[C@H]1C(=O)N[C@@H](C)C(=O)O)C(C)C)C(C)C	-10%	.	.	.	7%	.
C[C@H]1CN([C@@H](C)CO)C(=O)CCCn2nncc2CO[C@H]1CN(C)C(=O)C1CCCCC1	?	3	5%	.	?	2%
O=C(c1ccccc1Br)N(Cc1ccccc1F)C1CCS(=O)(=O)C1 (stereo not given)	-28%	.	.	.	?	.
CC1(C(=O)NS(=O)(=O)c2cccc(Cl)c2)CCN1C(=O)c1ccccc1CCc1ccccc1 (stereo not given)	?	-1	-17%	.	?	-25%
O=C(CSc1nc2ccc(NC(=O)CSc3nnnn3-c3ccccc3)cc2s1)Nc1ccccc1	16µM*	10	?	-1%	?	?
CCC1CN(CCNC(=O)c2cscn2)Cc2cc(OC)ccc2O1 (stereo not given)	-7%[9.04 µM]	.	.	.	-5%	.
ClC(CCN1CCN(Cc2ccccc2)CC1)c1ccccc1 (stereo not given)	?	24	14%	-8%	?	12%
COc1cc(/C=C2\SC(=Nc3cccnc3)NC2=O)cc(OC)c1OC	?	75	0%	0%	?	0%
CN(C)CC#Cc1cccc(-c2nc(C(=O)O)cc3c2[C@@H](CCO)N(S(=O)C(C)(C)C)C3)c1 (stereo not given in full)	-1%	50	30%	.	2%	14%
